# Pf Dd2 inh = Plasmodium falciparum Dd2 growth inhibition; P. falciparum Dd2 growth, SYBR Green, 72 h; AID 1347417; hit rate 4.3% among 120,000; Potency, µM (titrated, usually from 28.9 µM), for inactives: top-dose activity, negative = inhibition, most hits filed as inhibitors; active = well fitted inhibition curve with a large enough effect;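 also: plate controls were DMSO vehicle for no effect and reference drug for full effect; nearly all actives have a fitted effect of over 65% in size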
#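 Readout: SYBR Green fluorescence, 485 nm excitation, 535 nm emission, after ~16 h lysis at 37C. Before that, Dd2-infected red cells (2.5% hematocrit) grew 72 h with compound, 29 uM top final concentration.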
# * marks the source's active call; other numbers are inactive results; i = inactive; ! = not confirmed by another sample; [ ] = another dose, or the depositor's remark. The entries come from a sample that favours hits as a whole. Potency is read from the fitted curve at half-maximal effect.
SMILES,Pf Dd2 inh
CC(C)Oc1cccc2c1c(NC(=O)C1CCN(C)C1)nn2Cc1ccccc1 (stereo not drawn),2.24µM*
COc1ccc(-n2ncc(C(=O)N3CCN(c4ncccn4)CC3)c2C2CCN(C(=O)OC(C)(C)C)CC2)cc1,19.7%
CC(C)(C)C(=O)Nc1nc2c(s1)C[C@@H]1[C@](C)(CO)[C@H](O)CC[C@@]1(C)[C@@H]2CC(=O)NCc1ccco1,i
CCOC(=O)C1(Cc2ccccc2)CCCN(S(=O)(=O)c2cccs2)C1 (stereo not drawn),-2.3%
CC(C)C1=NOC2(CCN(Cc3cccn3C)C2)C1 (stereo not drawn),2.2%[44.1 µM]
COCCCNC(=O)c1ccc(Cn2c(SCc3ccc(F)cc3)nc3cccnc32)cc1,-21.8%
Cc1nc(NC(C)c2nc(-c3cccnc3)no2)c2cccnc2n1 (stereo not drawn),3.55µM*
CCc1ccc(S(=O)(=O)c2cn(Cc3ccc(OC)cc3)c3cc(OC)c(OC)cc3c2=O)cc1,11.2µM*
O=C(CCS(=O)(=O)c1ccccc1)N(Cc1cccnc1)c1nc2ccc(Cl)cc2s1,45.8%
CCN(Cc1ccccc1)S(=O)(=O)c1ccc(F)c(C(=O)Nc2cc(C)ccc2OC)c1,24.1%
CC(C)C1CN(Cc2cscn2)CCC(=O)N1Cc1ccc(F)cc1 (stereo not drawn),-7.2%
CCC(=O)Nc1ccc(C2(C(=O)N3CCN(c4ccccc4F)CC3)CCC2)cc1,-10.4%
O=C1N(c2ccccc2)C[C@H]2CN(Cc3ccnc4ccccc34)CCN12,i
CCOC(=O)c1c(S(=O)(=O)N2CCCC(C(=O)Nc3cc(C)ccn3)C2)c(C)n(C)c1C (stereo not drawn),i
COc1ccccc1C(=O)N1CCCCCC1CN1CCc2ccccc2C1 (stereo not drawn),-17.3%
O=C(NC1CCCCC1)c1ccc2c(c1)N(Cc1ccc(F)cc1)C(=O)c1ccccc1S2(=O)=O,-8.8%
Cc1ccc(C)c(C(=O)N2CCC3(CC2)NC(=O)N(c2ccccc2)N3)c1,i
Cc1ccc(C)c(N2CCN(C(=O)c3ccc4[nH]c(C)c(C)c4c3)CC2)c1,-7.5%
COCCc1noc(-c2ccccc2OC2CN(C(=O)C(C)C)C2)n1,3.16µM*
CNC(=O)c1cc(-c2ccc(N3CCOCC3)cc2)cc2c1OCCN2Cc1cccnc1,10µM*
COc1ncccc1-c1cnc2n[nH]c(-c3ccc4c(c3)OCO4)c2n1,i
CCOC(=O)c1sc(NC(=O)c2cc3nc(-c4ccc(Br)cc4)cc(C(F)(F)F)n3n2)c(C(=O)OCC)c1C,39.4%
CCCn1cnc(NC(=O)NC2CC(C)(C)NC(C)(C)C2)n1,0.2%
CC(C)c1ccc(CC(=O)N2CCCc3ncc(C(=O)Nc4cccc(C(F)(F)F)c4)cc32)cc1,i
O=C(c1cccs1)c1cn(CCOc2ccc(F)cc2)c2ccccc12,-29.6%
SMILES,Pf Dd2 inh
COc1ccccc1Nc1ncc2c(n1)CCN(Cc1cc(F)cc(F)c1)C2,28.3%
COc1cc(NC(=O)CCc2nc(-c3cccs3)no2)cc(OC)c1OC,-3.6%
O=C1OCCCN1CCNc1ccc(-c2nc(-c3ccccc3F)no2)cn1,i
O=C1NC(=NC2CCCC2)C2(CCCN([S+](=O)([O-])c3cccc(C(F)(F)F)c3)C2)N1c1cc(F)cc(F)c1 (stereo not drawn),10µM*!
O=C(NCCc1ccccc1)N1CCc2nn(Cc3ccccc3)c(=O)n2CC1,41.1%
CCOCc1cc(CN2CCN(c3ccccc3OC)CC2)c(O)c2ncccc12,2µM*
CCN(Cc1ccccc1)Cc1c(O)ccc2c(=O)c(-c3ccccc3)c(C(F)(F)F)oc12,6.31µM*
O[C@@H]1C[C@@H](c2nc(-c3ccc(F)cc3)no2)N(Cc2ccncc2)C1,-12.9%[44.1 µM]
CC(C)NC(=O)c1nc(-c2ccc(Cl)cc2Cl)c2cnccn12,3.55µM*
Nc1cccn2nc(C3CCC3)nc12,-16.4%
COc1cccc(CNC(=O)Cn2c(=O)c(-c3noc(C)n3)c3n(c2=O)CCCCC3)c1,14.6%
COCCOC1CCN(C(=O)c2cccs2)CC1,26.7%
COc1ccc(CN[C@H]2C[C@@H](Cc3cc(CCO)on3)C2(C)C)cc1,i
CCO[C@H]1CN(C(=O)Cc2ccc3nc(C)[nH]c3c2)C[C@@H]1O,-18.7%
O=C1NC2(CCN([S+](=O)([O-])c3ccccc3)C2)COc2ccccc21 (stereo not drawn),5.9%
CC(C)CCNC(=O)NC1CCN(C(=O)N2CC3CC(C2)[C@H]2CCCC(=O)N2C3)CC1 (stereo partly drawn),-20.6%
Cc1ccc(CCNC(=O)c2nnn3cc(C)[nH]c(=O)c23)cc1,i
O=C(COc1ccccc1)N(Cc1cccnc1)c1nc2ccc(F)cc2s1,15.0%
COc1ccc(CCNC(=O)c2ccc(-n3c(C)cc4c3CCC(C)C4)cc2)cc1OC (stereo not drawn),160.7%[5.79 µM]
COc1ccc(CN2Cc3[nH]nc(-c4cccnc4OC)c3CC2=O)cc1,19.8%[44.1 µM]
O=C(Nc1ccccc1F)C(Cc1ccccc1)n1cccc1 (stereo not drawn),4.7%
Cc1ccc(C(C)C)c(OCC(=O)Nc2cc(-c3nc4ccccc4[nH]3)ccc2C)c1,6.31µM*
CCC(CC)C(=O)N1CC[C@@H](CC(=O)O)[C@@H](CC2=NCCc3ccc(C)cc32)C1,-14.2%[44.1 µM]
O=C(NC1CCN(C(=O)N2CC3CC(C2)[C@H]2CCCC(=O)N2C3)CC1)c1cccnc1 (stereo partly drawn),6.5%
CN(C)S(=O)(=O)N1CCC2(CCCN(Cc3ccc(F)c(F)c3)C2=O)C1 (stereo not drawn),-10.5%
SMILES,Pf Dd2 inh
CCN1C(=O)CCN(C(C)=O)CC12CCOCC2,10.7%
NC(=O)Cc1c[nH]c2ncc(-c3ccc(F)cc3)cc12,i
CCCN1CCC(N2CCCC(Cc3ccccc3)(C(=O)OCC)C2)CC1 (stereo not drawn),5.01µM*
Cc1ncc2c(c1CNC(=O)C1CCc3ccccc3C1)CCNC2 (stereo not drawn),-9.6%
O=C(CSc1nnc(-c2ccc(Cl)cc2)c(-c2ccc(Cl)cc2)n1)NC1CCCC1,i
O=C(Cc1c(F)cccc1Cl)NC1CCc2nn(CC3CC3)c(=O)n2CC1 (stereo not drawn),19.9%
OC(COc1ccccc1CNCCc1ccccc1)CN1CCSCC1 (stereo not drawn),1.58µM*
Cc1ccc(-c2ccc3nnc(CNC(=O)c4ccccc4)n3n2)cc1C,-3.0%
CC1(c2cccnc2)N(Cc2ccccc2)C(=O)OC12CCN(C(=O)CN1CCOCC1)CC2 (stereo not drawn),-19.6%
CCOC(=O)c1ccc(NC(=O)c2c(NCc3sccc3C)sc3c2CCCCC3)cc1,10µM*
COc1cccc(CCC(=O)N2CC(c3nnc(-c4ccncc4)o3)C3(CCOCC3)C2)c1 (stereo not drawn),-6.6%
O=c1[nH]c2cccnc2n1C1CCCCC1,i
COc1ccc2[nH]c(C[C@@H]3C[C@@H](C(C)C)[C@H](CNC(=O)C4CCC4)C=C3C)nc2n1,11.2µM*
Oc1ccccc1CN1CCNc2cnc(Nc3ccccc3)cc2C1,i
O=C1CN(Cc2ccc(-c3ccsc3)cc2)CCN1c1cc(Cl)ncn1,-9.9%
CCOc1ccc(NC(=O)CCn2cnc3onc(-c4ccc(F)cc4)c3c2=O)cc1,i

# High-throughput results deposited in PubChem BioAssay by National Center for Advancing Translational Sciences (NCATS).
